We go through 1 molecule from ChEMBL document CHEMBL2218924, “A broad activity screen in support of a chemogenomic map for kinase signalling research and drug discovery” (Biochem J, 2013).

In assay [1] the target is Tyrosine-protein kinase SYK (Homo sapiens) (UniProt P43405). Particulars: at 10 µM.
Assay [2] has as its target T1, Mitogen-activated protein kinase kinase kinase 7 (Homo sapiens) (UniProt O43318).
T1 sequence (whole entry): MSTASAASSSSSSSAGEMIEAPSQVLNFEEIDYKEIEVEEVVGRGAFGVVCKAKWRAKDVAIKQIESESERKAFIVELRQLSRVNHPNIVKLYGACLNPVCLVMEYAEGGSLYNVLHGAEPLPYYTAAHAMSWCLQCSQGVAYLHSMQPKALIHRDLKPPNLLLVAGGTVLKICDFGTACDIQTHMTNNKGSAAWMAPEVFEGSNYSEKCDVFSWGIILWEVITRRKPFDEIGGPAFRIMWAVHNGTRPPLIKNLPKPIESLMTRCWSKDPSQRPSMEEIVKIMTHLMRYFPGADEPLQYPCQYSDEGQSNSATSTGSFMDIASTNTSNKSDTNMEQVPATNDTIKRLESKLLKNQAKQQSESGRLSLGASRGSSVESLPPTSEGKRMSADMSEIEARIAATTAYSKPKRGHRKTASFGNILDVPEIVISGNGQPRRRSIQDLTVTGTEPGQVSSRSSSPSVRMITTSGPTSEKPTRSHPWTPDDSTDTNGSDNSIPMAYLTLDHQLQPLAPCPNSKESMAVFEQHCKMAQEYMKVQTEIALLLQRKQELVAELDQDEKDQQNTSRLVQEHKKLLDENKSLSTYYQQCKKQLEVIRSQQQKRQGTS
As to conditions: at 1 µM.

The target in assay [3] is T1, Mitogen-activated protein kinase kinase kinase 7 (Homo sapiens). As to conditions: at 10 µM.
Assay [4] addresses T2, Serine/threonine-protein kinase TAO1 (Homo sapiens) (UniProt Q7L7X3).
T2 sequence (whole entry): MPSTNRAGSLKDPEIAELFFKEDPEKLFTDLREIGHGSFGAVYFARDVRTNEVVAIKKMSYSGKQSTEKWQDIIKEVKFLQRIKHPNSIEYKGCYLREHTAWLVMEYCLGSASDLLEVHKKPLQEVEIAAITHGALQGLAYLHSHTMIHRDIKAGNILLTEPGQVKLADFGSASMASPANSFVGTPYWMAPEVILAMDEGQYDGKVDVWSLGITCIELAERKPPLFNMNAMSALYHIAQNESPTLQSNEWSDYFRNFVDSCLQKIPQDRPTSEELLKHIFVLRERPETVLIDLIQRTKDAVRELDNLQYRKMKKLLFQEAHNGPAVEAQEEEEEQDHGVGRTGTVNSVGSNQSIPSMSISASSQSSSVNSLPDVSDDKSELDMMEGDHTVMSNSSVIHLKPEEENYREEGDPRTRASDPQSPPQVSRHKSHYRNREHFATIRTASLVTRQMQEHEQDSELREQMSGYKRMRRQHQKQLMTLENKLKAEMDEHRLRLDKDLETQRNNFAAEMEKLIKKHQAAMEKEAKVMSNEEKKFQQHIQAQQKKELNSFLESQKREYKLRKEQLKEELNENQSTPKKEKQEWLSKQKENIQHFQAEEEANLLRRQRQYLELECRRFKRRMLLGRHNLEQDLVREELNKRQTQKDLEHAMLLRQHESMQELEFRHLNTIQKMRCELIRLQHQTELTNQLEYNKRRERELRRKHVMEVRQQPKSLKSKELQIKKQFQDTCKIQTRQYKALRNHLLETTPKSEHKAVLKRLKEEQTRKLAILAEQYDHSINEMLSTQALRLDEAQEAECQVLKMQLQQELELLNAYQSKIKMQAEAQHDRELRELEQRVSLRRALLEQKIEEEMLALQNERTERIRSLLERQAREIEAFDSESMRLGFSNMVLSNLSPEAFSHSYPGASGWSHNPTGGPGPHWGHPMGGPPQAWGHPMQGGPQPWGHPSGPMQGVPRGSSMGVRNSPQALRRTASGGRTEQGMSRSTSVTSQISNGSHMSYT
As to conditions: at 1 µM.

Assay [5] has as its target T2, Serine/threonine-protein kinase TAO1 (Homo sapiens). As to conditions: at 10 µM.
Assay [6] concerns the target T3, Serine/threonine-protein kinase TAO2 (Homo sapiens) (UniProt Q9UL54).
T3 sequence (whole entry): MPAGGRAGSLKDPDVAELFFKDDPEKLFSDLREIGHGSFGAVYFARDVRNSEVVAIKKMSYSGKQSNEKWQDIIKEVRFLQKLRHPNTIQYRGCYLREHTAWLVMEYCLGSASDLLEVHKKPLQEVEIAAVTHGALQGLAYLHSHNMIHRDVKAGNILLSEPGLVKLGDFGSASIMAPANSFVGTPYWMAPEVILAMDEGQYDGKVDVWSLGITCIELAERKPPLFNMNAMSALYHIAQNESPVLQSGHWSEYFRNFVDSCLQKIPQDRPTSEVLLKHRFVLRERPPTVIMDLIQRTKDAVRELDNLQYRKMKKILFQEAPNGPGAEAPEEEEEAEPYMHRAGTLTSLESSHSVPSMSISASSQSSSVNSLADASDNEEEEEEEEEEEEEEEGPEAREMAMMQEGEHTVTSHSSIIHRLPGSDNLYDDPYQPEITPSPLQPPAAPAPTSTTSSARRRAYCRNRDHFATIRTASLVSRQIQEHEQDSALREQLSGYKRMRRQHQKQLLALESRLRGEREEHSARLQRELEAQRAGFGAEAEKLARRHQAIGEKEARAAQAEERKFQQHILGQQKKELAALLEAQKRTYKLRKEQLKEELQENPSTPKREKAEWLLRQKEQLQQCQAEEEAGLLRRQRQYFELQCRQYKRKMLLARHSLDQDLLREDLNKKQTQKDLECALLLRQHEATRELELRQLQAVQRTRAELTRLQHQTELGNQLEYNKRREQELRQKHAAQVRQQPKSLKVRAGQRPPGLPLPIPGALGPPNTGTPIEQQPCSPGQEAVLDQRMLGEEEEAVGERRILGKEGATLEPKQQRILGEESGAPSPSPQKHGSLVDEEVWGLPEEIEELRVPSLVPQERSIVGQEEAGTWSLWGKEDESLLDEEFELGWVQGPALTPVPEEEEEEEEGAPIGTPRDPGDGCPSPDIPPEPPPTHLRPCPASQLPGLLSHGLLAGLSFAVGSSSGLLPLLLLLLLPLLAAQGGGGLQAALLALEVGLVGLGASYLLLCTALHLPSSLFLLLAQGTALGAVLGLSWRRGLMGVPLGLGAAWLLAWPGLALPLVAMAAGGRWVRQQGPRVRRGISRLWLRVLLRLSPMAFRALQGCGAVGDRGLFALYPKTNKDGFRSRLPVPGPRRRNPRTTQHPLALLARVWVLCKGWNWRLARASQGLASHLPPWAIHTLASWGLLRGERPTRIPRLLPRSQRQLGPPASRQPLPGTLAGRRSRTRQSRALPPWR
As to conditions: at 1 µM.

Assay [7] concerns the target T3, Serine/threonine-protein kinase TAO2 (Homo sapiens). Particulars: at 10 µM.
The target in assay [8] is T4, Serine/threonine-protein kinase TAO3 (Homo sapiens) (UniProt Q9H2K8).
T4 sequence (whole entry): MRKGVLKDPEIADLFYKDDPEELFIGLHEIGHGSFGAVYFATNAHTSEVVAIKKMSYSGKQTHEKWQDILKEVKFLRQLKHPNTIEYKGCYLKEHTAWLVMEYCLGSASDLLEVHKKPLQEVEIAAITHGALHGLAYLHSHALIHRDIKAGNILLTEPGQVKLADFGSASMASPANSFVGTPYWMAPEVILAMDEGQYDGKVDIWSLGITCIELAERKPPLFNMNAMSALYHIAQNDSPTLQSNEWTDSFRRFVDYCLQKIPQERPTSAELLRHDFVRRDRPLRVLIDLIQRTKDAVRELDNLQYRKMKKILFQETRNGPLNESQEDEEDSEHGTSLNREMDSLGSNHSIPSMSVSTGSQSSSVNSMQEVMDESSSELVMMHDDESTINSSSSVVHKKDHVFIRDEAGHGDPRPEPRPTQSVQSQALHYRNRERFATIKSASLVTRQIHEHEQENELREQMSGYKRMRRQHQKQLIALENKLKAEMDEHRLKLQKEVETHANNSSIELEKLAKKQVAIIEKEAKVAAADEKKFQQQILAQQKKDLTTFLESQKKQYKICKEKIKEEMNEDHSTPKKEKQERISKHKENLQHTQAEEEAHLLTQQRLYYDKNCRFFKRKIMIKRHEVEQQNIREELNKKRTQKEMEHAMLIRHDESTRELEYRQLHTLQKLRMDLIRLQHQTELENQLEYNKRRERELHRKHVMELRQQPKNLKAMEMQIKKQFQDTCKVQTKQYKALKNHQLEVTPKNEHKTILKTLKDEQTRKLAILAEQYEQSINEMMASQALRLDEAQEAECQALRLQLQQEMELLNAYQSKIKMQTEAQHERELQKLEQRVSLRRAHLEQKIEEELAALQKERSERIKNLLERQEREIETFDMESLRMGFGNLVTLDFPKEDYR
As to conditions: at 1 µM.

Assay [9] has as its target T4, Serine/threonine-protein kinase TAO3 (Homo sapiens). As to conditions: at 10 µM.
Assay [10] has as its target T5, Serine/threonine-protein kinase TBK1 (Homo sapiens) (UniProt Q9UHD2).
T5 sequence (whole entry): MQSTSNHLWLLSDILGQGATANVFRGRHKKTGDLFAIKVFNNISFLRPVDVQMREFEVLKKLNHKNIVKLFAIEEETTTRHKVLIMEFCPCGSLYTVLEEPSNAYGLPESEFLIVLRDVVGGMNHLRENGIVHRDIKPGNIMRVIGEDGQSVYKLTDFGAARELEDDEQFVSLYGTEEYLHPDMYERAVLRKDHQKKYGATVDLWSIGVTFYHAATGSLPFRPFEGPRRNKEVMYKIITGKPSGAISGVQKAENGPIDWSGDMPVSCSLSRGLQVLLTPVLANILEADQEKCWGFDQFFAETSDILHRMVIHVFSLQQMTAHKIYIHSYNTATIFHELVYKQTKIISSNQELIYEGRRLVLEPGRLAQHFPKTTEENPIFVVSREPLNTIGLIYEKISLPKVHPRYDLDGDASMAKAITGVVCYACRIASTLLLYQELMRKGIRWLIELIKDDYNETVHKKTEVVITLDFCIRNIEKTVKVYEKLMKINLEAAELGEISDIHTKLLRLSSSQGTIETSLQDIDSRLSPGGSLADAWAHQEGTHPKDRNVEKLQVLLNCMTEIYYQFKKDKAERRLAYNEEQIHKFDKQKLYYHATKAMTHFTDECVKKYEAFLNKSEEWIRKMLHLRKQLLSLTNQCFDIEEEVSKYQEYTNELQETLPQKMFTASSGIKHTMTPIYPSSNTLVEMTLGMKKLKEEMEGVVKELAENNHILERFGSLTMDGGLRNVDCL
As to conditions: at 1 µM.

`Oc1ccc(Nc2nc(-c3ccc(Cl)cc3)cs2)cc1`: the residual activity in assay [1] is 114%; in assay [2], 112%; in assay [3], 98%; in assay [4], 106%; in assay [5] it was 85%; in [6], 118%. Further, the residual activity in [7] came out at 89%; in assay [8] it was 99%; in assay [9] it was 95%; in assay [10] it was 114%.
